Source: PubChem BioAssay (NCATS)
Results filed as inconclusive are left out. Activity calls are given as the source filed them. Unless noted, calls follow the shape of the dose curve; as a rule, active = well fitted curve in either direction with a large enough effect (not every such curve was filed as active); inconclusive = small, poorly fitted or top-dose-only effect, or another doubt; inactive = flat fitted curve, though single readings scatter.

How the values were obtained:
[1] = molecular target: Lysosomal acid glucosylceramidase (Homo sapiens) (UniProt P04062); experiment: Glucocerebrosidase-p2 (AID 348; in the data active = potency below about 10 µM; also: potency is read from the fitted curve at half-maximal effect); details: purified GBA, blue fluorogenic substrate, 40 min
Summary of the method: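 Normal human glucocerebrosidase (0.2 nM) with blue fluorogenic substrate (80 uM final) in citrate/phosphate pH 5.9 with 10mM sodium taurocholate, 0.01% tween-20; 40 min RT, NaOH/glycine stop; fluorescence Ex 365/Em 440; AC50 from a titration from 0.6 nM upwards.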

[2] = AP1 Signaling Pathway (AID 357); details: ME-180 AP-1-bla reporter, EGF-induced, beta-lactamase ratio, 5 h; at 7.69 µM (top of the series) unless noted;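 also: ME-180 reporter cells stimulated with EGF at its EC50 level; % is scaled to controls: 0 for no effect and ±100 for the full control effect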
Summary of the method: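 Beta-lactamase reporter under AP-1 response element, ME-180 background. Stimulus: EC50 EGF. Compound exposure 5 h, 37 °C. Detection: CCF4, 2.5 h RT, 460/530 nm. Values: AC50 from titration.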

[3] = NFAT Signaling Pathway (AID 444); details: Jurkat NFAT-bla M1, carbachol, beta-lactamase ratio, 5 h; at 7.69 µM (top of the series) unless noted;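 also: carbachol stimulus at about its EC50 of 1 µM final; % is scaled to controls: 0 for no effect and ±100 for the full control effect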
Summary of the method: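 Read-out: CCF4 FRET ratio (460 nm/530 nm) after 1 h RT dye loading, used for %activity and AC50 from titration series. Cells: Jurkat NFAT-β-lactamase/M1 line, treated with compound plus 1 uM carbachol for 5 h, 37 °C.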

[4] = Stat Signaling Pathway (AID 446); details: ME-180 SIE beta-lactamase reporter, IL-6 stimulated, 5 h; at 7.69 µM (top of the series) unless noted;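 also: ME-180 cervical cancer cells given 40 pM IL-6 alongside compound; SIE-controlled beta-lactamase reporter measured as 460/530 nm FRET emission ratio; % is scaled to controls: 0 for no effect and ±100 for the full control effect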
Summary of the method: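 Compound effects on IL-6-induced STAT reporter activity were measured in ME-180 cells. After overnight culture, cells were co-treated with 40 pM IL-6 for 5 hrs before beta-lactamase substrate loading at room temperature.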

[5] = molecular target: Glucocorticoid receptor (Homo sapiens) (UniProt P04150); experiment: GR-GFP Redistribution (AID 450;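 active = compounds whose dose series gives a full or clear partial fitted curve of increased nuclear translocation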; also: potency is read from the fitted curve at half-maximal effect); details: U2OS GR-GFP nuclear translocation, laser cytometry, 2 h
[6] = molecular target: Glucocorticoid receptor (Homo sapiens) (UniProt P04150); experiment: GR-EFC Redistribution (AID 451; calls by dose curve; also: potency is read from the fitted curve at half-maximal effect); details: CHO-K1 GR-EFC translocation, beta-gal luminescence, 2 h
Summary of the method: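 Translocation of GR-ED fusion to nuclear EA restores b-gal, read by luminescence after 1 h room-temperature detection. Engineered CHO-K1 biosensor cells, 1,000/well, exposed 2 h at 37 C to titrations up to 46 uM final.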

[7] = molecular target: Mitogen-activated protein kinase 10 (Mus musculus) (UniProt Q61831); experiment: JNK3 AlphaScreen Assay (AID 530); details: JNK3 lysate, c-Jun phosphorylation; series mostly up to 11.4 µM;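 also: kinase came from lysate of stimulated human HepG2 cells; signal reports phosphorylation of biotinylated GST-cJun 1-79 at Ser73 with 10 µM ATP; % is scaled to controls: 0 for no effect and ±100 for the full control effect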
Summary of the method: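 qHTS titrations with 15 min compound pre-incubation before adding ATP (10 uM final). Read-out: AlphaScreen of Ser73-phosphorylated biotin-GST-cJun using HepG2 lysate JNK3 activated by IL-1β and TNFα.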

[8] = molecular target: 3',5'-cyclic-AMP phosphodiesterase 4B (Homo sapiens) (UniProt Q07343); experiment: qHTS Assay for Inhibitors of PDE-IV (AID 607; active = well fitted activation curve with a large enough effect in the main read-out, with a control signal flat, not every such curve was filed as active; also: % of control where 0% means no effect); details: HEK293 ACTOne CNG channel cells, membrane potential fluorescence; series mostly up to 22.9 µM
Summary of the method: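 ACTOne HEK293 cells carry a modified cAMP-gated CNG channel and express endogenous PDE4; plated 1000 cells/well, compounds up to 22.9 uM final. Membrane-potential dye fluorescence (ex 535/em 590) was read; parental cells received 10 uM forskolin + 100 uM RO 20-1724.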

[9] = molecular target: Cytochrome P450 2C19 (Homo sapiens) (UniProt P33261); experiment: qHTS Assay for Inhibitors and Substrates of Cytochrome P450 2C19 (AID 899; active = well fitted curve in the direction sought with a large enough effect; an effect the other way counts as inactive or inconclusive; also: % is scaled to controls: 0 for no effect and ±100 for the full control effect; nearly all actives have a fitted effect of over 60% in size); details: recombinant CYP2C19, luciferin-H EGE luminescence; series mostly up to 11.4 µM
Summary of the method: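 5nM enzyme + 10uM Luciferin-H EGE (=KM), 50mM KPO4; cpd pin-transferred, 10 min 37C; NADPH regen, 60 min 37C; stopped w/ luciferin detection reagent, 20 min; luminescence. Normalized to 57uM ketoconazole (AC100).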

[10] = qHTS Assay for Identification of Small Molecule Agonists for Hypoxia Response Element Signaling Pathway (AID 914; active = well fitted activation curve with a large enough effect in the signal ratio, with a control signal flat, not every such curve was filed as active; the % refers to the signal ratio; also: % of control where 0% means no effect); details: ME-180 (cervical carcinoma) HRE-bla reporter, beta-lactamase ratio, CoCl2, 17 h; activation: active compounds read high
Summary of the method: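 HRE-bla ME-180 assay for agonist-like enhancement of an EC50 CoCl2 stimulus: 17 h at 37 degrees Celsius, CCF4 for 2.5 h, ratiometric 460/530 nm signal converted to %Activity and fitted to AC50.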

[11] = molecular target: Cytochrome P450 3A4 (Homo sapiens) (UniProt P08684); experiment: qHTS Assay for Activators of Cytochrome P450 3A4 (AID 885; active = well fitted curve in the direction sought with a large enough effect; an effect the other way counts as inactive or inconclusive; also: nearly all actives have a fitted effect of over 65% in size); details: recombinant CYP3A4, Luciferin-PPXE luminescence, 60 min; series mostly up to 11.4 µM
Summary of the method: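 CYP3A4 activity: Luciferin-PPXE O-dealkylation, 25uM substrate, 200mM KPO4, RT throughout. Read-out is luciferase luminescence; higher values reflect activation.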

3',5'-cyclic-AMP phosphodiesterase 4B (Homo sapiens), sequence (Q07343 whole entry, looked up): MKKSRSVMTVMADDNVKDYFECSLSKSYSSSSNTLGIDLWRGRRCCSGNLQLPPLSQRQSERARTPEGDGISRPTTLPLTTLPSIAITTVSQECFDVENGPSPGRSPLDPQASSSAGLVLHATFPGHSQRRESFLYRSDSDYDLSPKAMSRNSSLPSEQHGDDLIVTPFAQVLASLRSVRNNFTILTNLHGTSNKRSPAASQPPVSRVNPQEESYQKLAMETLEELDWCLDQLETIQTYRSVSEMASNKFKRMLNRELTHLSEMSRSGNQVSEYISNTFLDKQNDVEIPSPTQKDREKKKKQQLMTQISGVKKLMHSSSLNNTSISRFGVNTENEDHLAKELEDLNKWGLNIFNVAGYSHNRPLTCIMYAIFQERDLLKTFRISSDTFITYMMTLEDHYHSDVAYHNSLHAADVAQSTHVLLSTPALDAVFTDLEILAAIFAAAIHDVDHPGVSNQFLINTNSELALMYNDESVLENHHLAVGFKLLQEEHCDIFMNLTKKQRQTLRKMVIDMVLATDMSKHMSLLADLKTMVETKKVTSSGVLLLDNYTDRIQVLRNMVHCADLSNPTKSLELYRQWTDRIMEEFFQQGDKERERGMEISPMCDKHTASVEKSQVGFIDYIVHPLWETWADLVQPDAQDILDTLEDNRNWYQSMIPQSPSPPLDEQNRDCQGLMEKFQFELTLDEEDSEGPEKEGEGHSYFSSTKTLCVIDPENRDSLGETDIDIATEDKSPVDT
Lysosomal acid glucosylceramidase (Homo sapiens), sequence (P04062 whole entry, looked up): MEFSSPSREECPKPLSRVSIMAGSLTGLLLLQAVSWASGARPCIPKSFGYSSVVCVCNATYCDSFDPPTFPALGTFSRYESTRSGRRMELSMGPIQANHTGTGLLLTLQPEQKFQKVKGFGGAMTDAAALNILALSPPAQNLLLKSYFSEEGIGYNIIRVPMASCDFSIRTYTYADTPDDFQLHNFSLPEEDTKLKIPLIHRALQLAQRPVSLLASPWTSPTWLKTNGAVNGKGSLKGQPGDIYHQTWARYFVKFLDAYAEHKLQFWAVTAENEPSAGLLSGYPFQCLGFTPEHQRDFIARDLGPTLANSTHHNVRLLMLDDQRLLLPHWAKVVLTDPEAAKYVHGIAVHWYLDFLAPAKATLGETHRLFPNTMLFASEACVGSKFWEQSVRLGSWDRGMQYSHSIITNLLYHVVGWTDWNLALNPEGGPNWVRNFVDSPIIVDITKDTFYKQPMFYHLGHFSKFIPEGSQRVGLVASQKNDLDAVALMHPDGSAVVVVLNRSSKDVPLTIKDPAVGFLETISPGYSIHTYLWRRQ
Glucocorticoid receptor (Homo sapiens), sequence (P04150 whole entry, looked up, the tested form may be a part): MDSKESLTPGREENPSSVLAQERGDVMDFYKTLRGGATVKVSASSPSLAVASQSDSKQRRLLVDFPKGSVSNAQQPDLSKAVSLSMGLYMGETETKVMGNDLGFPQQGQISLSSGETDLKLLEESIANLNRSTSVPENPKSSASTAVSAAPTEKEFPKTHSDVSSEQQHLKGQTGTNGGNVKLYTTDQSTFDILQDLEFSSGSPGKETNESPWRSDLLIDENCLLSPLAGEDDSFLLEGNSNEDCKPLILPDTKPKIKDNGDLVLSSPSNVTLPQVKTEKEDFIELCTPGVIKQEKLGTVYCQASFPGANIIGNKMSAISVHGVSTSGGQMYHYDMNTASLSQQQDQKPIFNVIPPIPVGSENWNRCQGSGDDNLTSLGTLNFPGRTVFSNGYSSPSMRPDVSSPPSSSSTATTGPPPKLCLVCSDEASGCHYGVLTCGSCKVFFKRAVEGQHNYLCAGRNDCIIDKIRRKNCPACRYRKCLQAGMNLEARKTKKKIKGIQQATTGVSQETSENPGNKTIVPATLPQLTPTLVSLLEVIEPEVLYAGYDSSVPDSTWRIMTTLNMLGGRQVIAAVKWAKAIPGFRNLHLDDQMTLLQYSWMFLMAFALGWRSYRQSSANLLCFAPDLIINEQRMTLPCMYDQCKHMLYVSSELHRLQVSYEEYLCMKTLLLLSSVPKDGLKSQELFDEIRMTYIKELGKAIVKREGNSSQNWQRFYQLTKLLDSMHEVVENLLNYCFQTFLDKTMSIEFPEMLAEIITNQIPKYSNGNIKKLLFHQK
Cytochrome P450 2C19 (Homo sapiens), sequence (P33261 whole entry, looked up): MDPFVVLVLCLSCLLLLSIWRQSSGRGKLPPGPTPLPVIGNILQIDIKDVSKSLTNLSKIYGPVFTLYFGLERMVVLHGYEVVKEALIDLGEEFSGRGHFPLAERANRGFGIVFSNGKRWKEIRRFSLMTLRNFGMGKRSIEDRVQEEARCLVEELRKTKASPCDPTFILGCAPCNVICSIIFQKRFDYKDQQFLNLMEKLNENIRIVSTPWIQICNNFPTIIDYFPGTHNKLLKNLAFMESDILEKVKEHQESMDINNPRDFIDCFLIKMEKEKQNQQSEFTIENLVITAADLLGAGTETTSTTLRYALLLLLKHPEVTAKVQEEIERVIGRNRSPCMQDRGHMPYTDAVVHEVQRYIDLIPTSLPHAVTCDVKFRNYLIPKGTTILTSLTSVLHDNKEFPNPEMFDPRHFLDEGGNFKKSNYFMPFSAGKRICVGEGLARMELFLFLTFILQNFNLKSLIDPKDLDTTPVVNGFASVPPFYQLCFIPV
Cytochrome P450 3A4 (Homo sapiens), sequence (P08684 whole entry, looked up): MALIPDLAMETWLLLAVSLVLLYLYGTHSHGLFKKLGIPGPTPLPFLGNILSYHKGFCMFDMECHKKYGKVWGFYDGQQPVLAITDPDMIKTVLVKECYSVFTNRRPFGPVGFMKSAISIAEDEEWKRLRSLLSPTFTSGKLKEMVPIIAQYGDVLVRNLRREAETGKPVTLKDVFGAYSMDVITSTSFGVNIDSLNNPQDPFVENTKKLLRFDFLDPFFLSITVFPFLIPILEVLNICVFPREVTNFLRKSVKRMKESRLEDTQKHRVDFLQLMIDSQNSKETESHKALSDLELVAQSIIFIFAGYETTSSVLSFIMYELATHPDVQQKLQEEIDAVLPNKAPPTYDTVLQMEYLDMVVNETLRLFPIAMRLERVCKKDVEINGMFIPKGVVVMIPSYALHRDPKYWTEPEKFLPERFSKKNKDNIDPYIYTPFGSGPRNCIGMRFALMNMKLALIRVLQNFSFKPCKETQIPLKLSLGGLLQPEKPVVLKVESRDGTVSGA

O=C(O)CC[C@@H](C(=O)O)N1C(=O)[C@@H]2[C@@H]3CC[C@H](C3)[C@@H]2C1=O
inactive: Potency [1] > 11.4 µM | activity change, negative = inhibition [2] 11.4% | activity change, negative = inhibition [3] 3.45% | activity, negative = inhibition [4] -17% | Potency [5] > 46 µM | Potency [6] > 9.22 µM | Potency [7] | Potency [8] | Potency [9]

CCOC(=O)C(C)(C)[C@H](O)C(C)C
inactive: Potency [1] > 11.4 µM | activity change, negative = inhibition [2] -4.38% | activity change, negative = inhibition [3] 6.94% | activity, negative = inhibition [4] -3.53% | Potency [5] > 46 µM | Potency [6] > 9.22 µM | Potency [7] | Potency [8] | activation [10] 11.4%

O=c1[nH]c(SCc2cccc([N+](=O)[O-])c2)nc2nc[nH]c12
inactive: Potency [1] > 11.4 µM | activity change, negative = inhibition [2] -0.65% | activity change, negative = inhibition [3] -8.58% | activity, negative = inhibition [4] 8.09% | Potency [5] > 46 µM | Potency [6] > 9.22 µM | Potency [7] | Potency [8] | Potency [11] | Potency [9]

O=C(O)c1ccc2c(c1C(=O)O)C(=O)OC2(c1ccc(O)cc1)c1ccc(O)cc1
inactive: Potency [1] > 11.4 µM | activity change, negative = inhibition [2] 2.33% | activity change, negative = inhibition [3] 0.0722% | activity, negative = inhibition [4] 1.84% | Potency [5] > 46 µM | Potency [6] > 9.22 µM | Potency [7] | Potency [8] | activation [10] 9.96%

Cc1ccc(S(=O)(=O)OCC(=O)O)cc1
inactive: Potency [1] > 11.4 µM | activity change, negative = inhibition [2] 2.36% | activity change, negative = inhibition [3] 4.54% | activity, negative = inhibition [4] 5.39% | Potency [5] > 46 µM | Potency [6] > 9.22 µM | Potency [8]

OC[C@H](CCc1c[nH]c2ccccc12)c1c[nH]c2ccccc12
inactive: Potency [1] > 11.4 µM | activity change, negative = inhibition [2] -11.6% | activity change, negative = inhibition [3] 29.4% | activity, negative = inhibition [4] -1.35% | Potency [5] > 46 µM | Potency [6] > 9.22 µM | Potency [7] | Potency [8] | activation [10] -29.3%

Nc1nc2c(ncn2[C@H]2CC[C@@H](CO)O2)c(=O)n1C(=O)c1ccccc1
inactive: Potency [1] > 11.4 µM | activity change, negative = inhibition [2] 5.69% | activity change, negative = inhibition [3] -10.1% | activity, negative = inhibition [4] 0.604% | Potency [5] > 46 µM | Potency [6] > 9.22 µM | Potency [8]
